Bioassay records: PubChem, National Center for Advancing Translational Sciences (NCATS)
Casp7 inh: blocks human caspase-7 allosterically or competitively. P55210. recombinant caspase-7, Ac-DEVD-AFC fluorescence rate. Potency, µM (highest dose often 57.5 µM), most hits filed as inhibitors. actives 0.02% (n = 75,000). AID 889; active = well fitted inhibition curve with a large enough effect in the main read-out, with a control signal flat, not every such curve was filed as active; inconclusive = small, poorly fitted or top-dose-only effect, or a change in a side signal
ALOX15 inhib: blocks human 15-lipoxygenase activity. actives 1.4% (n = 74,000). Potency, µM (highest dose often 57.1 µM), hits mostly inhibitors. purified 15hLO-1, xylenol orange hydroperoxide absorbance. P16050; note: nearly all actives have a fitted effect of over 55% in size
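Purified human 15hLO-1 (40 nM final) in 25 mM Hepes pH 7.5, 0.01% Triton X-100 was preincubated with compound 15 min at room temperature, then reacted 6 min with 50 uM arachidonic acid; hydroperoxide detected by Fe-XO, 573/405 nm absorbance ratio.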
ALOX15B inhib: blocks human 15-lipoxygenase 2 activity; purified 15hLO-2, xylenol orange hydroperoxide absorbance; Potency, µM (series often up to 57.1 µM), most hits filed as inhibitors; actives 0.56% (n = 110,000); note: nearly all actives have a fitted effect of over 60% in size
Target sequence (O15296 whole entry, looked up): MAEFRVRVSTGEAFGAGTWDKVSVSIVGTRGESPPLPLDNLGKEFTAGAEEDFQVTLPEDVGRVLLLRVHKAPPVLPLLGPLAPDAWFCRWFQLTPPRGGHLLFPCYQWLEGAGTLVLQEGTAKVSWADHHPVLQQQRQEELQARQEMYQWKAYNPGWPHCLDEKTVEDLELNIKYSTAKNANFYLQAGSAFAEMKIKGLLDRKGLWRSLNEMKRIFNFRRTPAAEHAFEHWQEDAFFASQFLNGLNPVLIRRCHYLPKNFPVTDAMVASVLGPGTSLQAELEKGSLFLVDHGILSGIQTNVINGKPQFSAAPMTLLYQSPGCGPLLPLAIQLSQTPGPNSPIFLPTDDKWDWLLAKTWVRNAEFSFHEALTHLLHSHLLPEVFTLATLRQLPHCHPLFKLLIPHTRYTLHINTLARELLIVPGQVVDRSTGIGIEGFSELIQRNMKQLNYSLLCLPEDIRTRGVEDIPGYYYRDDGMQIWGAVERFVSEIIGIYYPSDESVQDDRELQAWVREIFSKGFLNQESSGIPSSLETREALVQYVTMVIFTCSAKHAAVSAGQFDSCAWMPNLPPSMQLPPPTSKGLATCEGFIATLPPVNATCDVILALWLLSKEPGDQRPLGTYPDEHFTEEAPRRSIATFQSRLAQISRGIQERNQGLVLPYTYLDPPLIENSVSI
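Enzyme 50 nM, AA 45 uM, 25 mM Hepes pH 7.5 + 0.01% Triton X-100; cpd preinc 15 min RT, rxn 90 min RT; stop/detect with 200 uM XO + 300 uM Fe(II) in 50 mM H2SO4, 30 min; A573/A405.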
Caspase-1 inhib: caspase-1 (human) inhibition, allosteric or competitive; Potency, µM (top dose mostly 57.5 µM), most hits filed as inhibitors; P29466; Caspase-1 enzyme, Ac-WEHD-AFC fluorogenic rate; actives 0.03% (n = 75,000); AID 900
HEK293 cAMP cs: raises cAMP in parental HEK293 cells, TSHR agonist counter-screen. Potency, µM (highest dose often 57.1 µM), hits mostly activators. actives 2.5% (n = 73,000). parental HEK293 CNG cAMP sensor, membrane potential fluorescence; note: nearly all actives have a fitted effect of over 55% in size
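Counterscreen for endogenous-receptor signalling: CNG-channel HEK 293 cells report cAMP rise by membrane depolarization. After 60 min dye equilibration with 100 uM RO 20-1724, compounds incubated 30 min before bottom-read fluorescence at 590 nm.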
TSHR ag: TSH receptor (human) agonism; P16473; HEK293-CNG-TSHR cells (CNG channel as cAMP sensor), membrane potential dye, cAMP; actives 0.48% (n = 73,000); AID 926; Potency, µM (series often up to 57.1 µM), actives largely listed as activators; active = well fitted activation curve with a large enough effect in the main read-out, with a control signal flat, not every such curve was filed as active; inconclusive = small, poorly fitted or top-dose-only effect, or a change in a side signal; inactive = no such curve, though single readings can be large or run the other way; reference of the percent scale not stated here;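 note: the control signal comes from parental cells without the receptor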
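HEK 293 cells stably expressing TSHR and a cAMP-gated CNG channel; parental CNG-only cells as counterscreen. Cells preloaded 60 min with membrane potential dye plus 100 uM RO 20-1724, then compound 30 min; fluorescence read at 590 nm.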
A number is an active result; n = inactive; u = inconclusive; x = not tested or not shown; [ ] = dose if it differs, or a comment. The list is not random: actives were taken first. Their share in the collection is about 3%. Unless noted, calls come from the whole dose curve; as a rule, active = well fitted curve in the direction sought with a large enough effect; inconclusive = small, poorly fitted or top-dose-only effect, or another doubt; inactive = no such curve, though single readings can be large; an effect the other way counts as inactive or inconclusive.

SMILES	Casp7 inh	ALOX15 inhib	ALOX15B inhib	Caspase-1 inhib	HEK293 cAMP cs	TSHR ag
Nc1c(C(=O)N2CCCCC2)sc(=S)n1-c1ccccc1	n	10µM	n	n	n	n
Cc1cccc(CNc2cc(-c3ccccc3C)ncn2)c1	n	u	n	n	u	u
COC(=O)C/C=C/C(C)C(OC)c1ccccc1Br (stereo not drawn)	n[11.5 µM]	n[11.4 µM]	x	n[11.5 µM]	n[11.4 µM]	n[11.4 µM]
O=C(O)c1ccc(Cl)c2c1C1C=CCC1C(c1ccccn1)N2 (stereo not drawn)	u	15.8µM	n	u	n	n
O=C(Nc1nc(-c2ccccn2)cs1)c1ccc(Cl)s1	n	n	n	n	n	n
Cc1cc(-c2nnc3n2N=C(c2ccc(-c4ccccc4)cc2)CS3)n[nH]1	n	n	n	n	32µM	u
O=C(Nc1c2c(nn1-c1ccc(F)cc1)CS(=O)(=O)C2)C12CC3CC(CC(C3)C1)C2	n	n	n	n	16µM	u
CCCn1c(N2CCN(S(=O)(=O)Cc3ccccc3)CC2)nc2ccccc21	n	n	n	n	25µM	u
CCC(=O)Nc1c2c(nn1-c1ccc(F)cc1)CS(=O)C2 (stereo not drawn)	x	x	n	x	x	x
Cc1ccc(-n2ncc3c(=O)[nH]c(SCC(=O)N4CCCc5ccccc54)nc32)cc1	n	n	n	n	39.8µM	u
CC(C)CN1CC2(CCN(C(=O)c3ccco3)CC2)C1	n	n	n	n	20µM	u
NC(=O)c1ccccc1OCC(=O)NC12CC3CC(CC(C3)C1)C2	x	x	n	x	x	x
Cc1nc2cnc(OCc3ccccc3)nc2n(Cc2ccc(F)cc2)c1=O	n	n	n	n	u	u
CCNc1ncc2nc(-c3ccc(Cl)cc3)c(=O)n(Cc3ccc(F)cc3)c2n1	u	u	n	x	n	n
COc1ccc(NC(=O)c2ccccc2NC(=O)c2ccco2)c(OC)c1	n	n[11.4 µM]	n	n	n[11.4 µM]	n[11.4 µM]
COc1ccc2[nH]cc(CCNc3nc(-c4cccnc4)nc4ccccc34)c2c1	n	n	n	n	n	3.98µM
CO[C@@H]1/C=C\O[C@@]2(C)Oc3c(C)c(O)c4c(c3C2=O)C(=N[C@H]2CC[C@H](O)O[C@@H]2C)C=C(NC(=O)/C(C)=C\C(=O)[C@@H]2C[C@@H]2[C@@H](O)[C@H](C)[C@@H](O)[C@H](C)[C@H](OC(C)=O)[C@@H]1C)C4=O	n[11.5 µM]	2µM	n[11.4 µM]	n[11.5 µM]	n[11.4 µM]	n[11.4 µM]
CCOC(=O)c1sc(NC(=O)CSc2nncs2)c(C(=O)OCC)c1C	n	n	n	n	25.1µM	u
COc1ccc(CCN(C)CCC[C@@](C#N)(c2cc(OC)c(OC)c(OC)c2)C(C)C)cc1OC	n	n	n	n	n	x
Nc1nc(-c2ccc(Cl)cc2)nn1C(=O)c1cccnc1	n	n	n	n	n	n
COc1ccccc1CNc1cc(-c2ccccc2C(F)(F)F)ncn1	n	n	n	n	u	u
Cc1nc2cnc(N3CCOCC3)nc2n(C[C@H]2CCCO2)c1=O	n	n	n	n	n	n
COc1ccc(C(C)=O)cc1CSc1nc2ccccc2o1	n	u	n	n	25µM	u
Clc1ccc(-n2nnnc2-c2ccccc2)cc1Cl	n	n	n	n	25.1µM	u
N#CCCSC(=S)[C@H]1CCCC1=N	n[11.5 µM]	n[11.4 µM]	n[11.4 µM]	n[11.5 µM]	u	u
CCOC(=O)c1cnc(-n2nc(C)cc2C)nc1NCCc1ccccc1	n	n	n	n	25µM	u
O=C(CN1CCN(S(=O)(=O)c2ccc(Br)cc2)CC1)Nc1ccccc1F	n	n	n	n	31.6µM	u
Cc1cccc(N2CSC3=C(C#N)C(c4ccc(C)o4)CC(=O)N3C2)c1 (stereo not drawn)	u	1.6µM	u	u	n	n
CC(N=Cc1cccc(O)c1O)c1ccccc1 (stereo not drawn)	n	12.6µM	u	n	n	n
Oc1c(Cl)cc(Cl)c2c1NCCC2	n	1.58µM	5.01µM	n	n	n
